The structures appear in SMILES notation. Results filed as inconclusive are left out. Activity calls are given as the source filed them. Unless noted, the call rests on the fitted dose curve; in most records, active means well fitted curve in the direction sought with a large enough effect in the repeat runs; inconclusive means weak or mixed curves; inactive means no such curve, though single readings can be large; an effect the other way counts as inactive or inconclusive.

A short description of experiment [1]: qHTS assay to identify small molecule agonists of the NFkB signaling pathway - cell viability counter screen (AID 1159515; calls by dose curve; further: nearly all actives have a fitted effect of over 55% in size; further: potency means the concentration at half of the fitted maximal effect). The procedure, abridged:
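5 hr compound treatment of NFkB-bla ME-180 cells (2,000/well, seeded overnight beforehand), followed by reporter substrate for 1.5 hr. CellTiter-Glo added afterward; luminescence after 30 min RT.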

Experiment [2] in a line: qHTS assay to identify small molecule antagonists of the retinoid-related orphan receptor gamma (ROR-gamma) signaling pathway - cell viability counter screen (AID 1159520). Further: nearly all actives have a fitted effect of over 50% in size. Further: potency means the concentration at half of the fitted maximal effect. The procedure, abridged: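 Tet-on ROR gamma CHO cells (1,000/well) were plated 4 hr, given compounds in DMSO for 2 hr at 37 C, then induced with 1 uM final doxycycline for 16 hr. Viability was read as ATP by CellTiter-Glo luminescence after 30 min.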

A short description of experiment [3]: qHTS assay to identify small molecule agonists of the AP-1 signaling pathway - cell viability counter screen (AID 1159525; calls by dose curve; further: nearly all actives have a fitted effect of over 55% in size). The procedure, abridged: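 ME-180 AP-1-bla, 2500 cells/well, Opti-MEM + 0.5% dialyzed FBS; overnight 37 °C; cpd 15-pt titration, 5 h 37 °C; CellTiter-Glo 30 min RT; luminescence read; normalised to TOAB and DMSO controls.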
The nature of experiment [4]: qHTS assay to identify small molecule antagonists of the retinoid acid receptor (RAR) signaling pathway - cell viability counter screen (AID 1159551). Further: nearly all actives have a fitted effect of over 35% in size. The procedure, abridged: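 Seed C3RL4 cells; next day add compound, then retinol to 1 uM final; incubate 6 h at 37 C; add CellTiter-Glo; read luminescence after 30 min at RT.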
Experiment [5] is described as follows: qHTS assay to identify small molecule antagonists of the retinoic acid receptor (RAR) signaling pathway (AID 1159552; further: nearly all actives have a fitted effect of over 50% in size; further: potency means the concentration at half of the fitted maximal effect). The procedure, abridged:
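Antagonism of retinol-induced RARE reporter activity was measured in C3RL4 cells. Exposure to compounds and 1 uM final retinol lasted 6 hr at 37 C, with luminescence as endpoint.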

Experiment [6] is described as follows: qHTS assay to identify small molecule agonists of the retinoic acid receptor (RAR) signaling pathway (AID 1159553). The procedure, abridged: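 Activation of retinol signaling was monitored via a RARE luciferase reporter in C3RL4 cells. After 6 hr compound treatment at 37 C, detection reagent was added for 30 min at room temperature before luminescence reading.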

Experiment [7] in a line: qHTS assay to identify small molecule antagonists of the estrogen related receptor (ERR) signaling pathway (AID 1224819; further: potency means the concentration at half of the fitted maximal effect; nearly all actives have a fitted effect of over 50% in size). The procedure, abridged: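 qHTS in ERR cells, 2,000/well, 1536 format. Cpd (DMSO) added after 6 h settle, 18 h 37 C. One-Glo luminescence, 30 min RT.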
Experiment [8] in a line: qHTS assay to identify small molecule agonists of the estrogen related receptor (ERR) signaling pathway (AID 1224820). The essentials: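 Cells: ERR line from NTP, 2,000/well. Pre-incubation 6 h, 37 C/5% CO2. Compound (DMSO) pin transfer, 18 h 37 C. One-Glo, 30 min RT, luminescence.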
The nature of experiment [9]: qHTS assay to identify small molecule agonists of the estrogen related receptor signaling pathway with the pleiotropic PPARgamma coactivator (PGC) (AID 1224823). The procedure, abridged:
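Steps: plate PGC/ERR cells at 2,000 cells/well; incubate 6 h, 37 C/5% CO2; pin-transfer compounds (DMSO); incubate 18 h, 37 C; add One-Glo; 30 min RT; read luminescence.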

Experiment [10] addresses Luciferin 4-monooxygenase (Photinus pyralis) (UniProt P08659). The experiment in a line: qHTS assay to identify small molecule inhibitors of firefly luciferase (AID 1224835). Further: nearly all actives have a fitted effect of over 25% in size. Further: potency means the concentration at half of the fitted maximal effect. The essentials:
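Quantitative HTS format; KM concentrations of both substrates. Purified P. pyralis FLuc activity quantified from luminescence images.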

A short description of experiment [11]: qHTS assay to identify small molecule agonists of the vitamin D receptor (VDR) signaling pathway - cell viability counter screen (AID 743224). Further: nearly all actives have a fitted effect of over 50% in size. Further: potency means the concentration at half of the fitted maximal effect. The procedure, abridged:
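Here cell health was gauged by luminescent ATP detection (CellTiter-Glo, 30 min RT) in VDR-bla cells that had been incubated with test compounds for 16 h at 37C and 5% CO2.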

Experiment [12] in a line: qHTS assay to identify small molecule antagonists of the vitamin D receptor (VDR) signaling pathway - cell viability counter screen (AID 743225). Further: nearly all actives have a fitted effect of over 50% in size. Further: potency means the concentration at half of the fitted maximal effect. The essentials:
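Same-well multiplex: following 16 h treatment of HEK 293T cells carrying a UAS-driven beta-lactamase reporter with compound and agonist (3 nM final), and a 2 h FRET substrate step, CellTiter-Glo was added and luminescence read after 30 min.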

A short description of experiment [13]: qHTS assay to identify small molecule agonists of the RXR signaling pathway - cell viability counter screen (AID 1159529). Further: nearly all actives have a fitted effect of over 50% in size. Further: potency means the concentration at half of the fitted maximal effect. The procedure, abridged:
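Counter screen: CellTiter-Glo luminescence. Cells: RXR-alpha-UAS-bla HEK 293T. Medium: 2% charcoal-stripped FBS. Treatment: 16 h, 37 C. Reagent incubation: 30 min, RT.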

Experiment [14] has as its target Nuclear receptor ROR-gamma (Homo sapiens) (UniProt P51449). As to the kind of experiment: qHTS assay to identify small molecule antagonists of the retinoid-related orphan receptor gamma (ROR-gamma) signaling pathway (AID 1159521; further: nearly all actives have a fitted effect of over 50% in size; further: potency means the concentration at half of the fitted maximal effect). The procedure, abridged:
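Inducible-expression reporter assay: doxycycline (1 uM final) switched on RORγ in CHO cells bearing a ROR response element-luciferase construct, with test compounds present from 2 h beforehand. Decreased luminescence after 16 h defined antagonist activity.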

Experiment [15] is described as follows: qHTS assay to identify small molecule agonists of the AP-1 signaling pathway (AID 1159526; calls by dose curve).
Experiment [16] in a line: qHTS assay to identify small molecule antagonists of the estrogen related receptor (ERR) signaling pathway from Tox21 library - cell viability counter screen (AID 1224834). Further: nearly all actives have a fitted effect of over 30% in size. Further: potency means the concentration at half of the fitted maximal effect. The essentials: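 CellTiter-Fluor fluorescence measured; ERR cells; 17.5 h compound incubation at 37 C; 30 min reagent step.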

Luciferin 4-monooxygenase (Photinus pyralis), sequence (P08659 whole entry, looked up): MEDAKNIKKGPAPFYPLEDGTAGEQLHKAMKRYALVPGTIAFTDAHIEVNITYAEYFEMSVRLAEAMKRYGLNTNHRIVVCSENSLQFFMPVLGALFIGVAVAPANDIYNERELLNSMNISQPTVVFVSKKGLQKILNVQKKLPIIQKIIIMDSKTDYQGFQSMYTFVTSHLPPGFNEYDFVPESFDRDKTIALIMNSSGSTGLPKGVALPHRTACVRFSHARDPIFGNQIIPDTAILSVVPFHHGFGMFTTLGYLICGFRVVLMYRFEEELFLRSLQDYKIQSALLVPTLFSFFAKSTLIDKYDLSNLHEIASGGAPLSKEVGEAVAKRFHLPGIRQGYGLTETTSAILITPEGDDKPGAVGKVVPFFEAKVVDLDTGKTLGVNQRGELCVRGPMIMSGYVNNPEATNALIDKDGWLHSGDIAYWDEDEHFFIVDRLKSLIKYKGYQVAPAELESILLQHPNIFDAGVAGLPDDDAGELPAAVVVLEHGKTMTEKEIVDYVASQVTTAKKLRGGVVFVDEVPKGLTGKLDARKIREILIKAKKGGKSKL

In the case of `CC[C@@]1(O)C(=O)OCc2c1cc1n(c2=O)Cc2cc3c(CN(C)C)c(O)ccc3nc2-1`, the Potency entry in experiment [1], in experiment [3], in experiment [4], in [6] and in [10] was “inactive” each time. Moreover, the values for the Potency in experiment [2], in experiment [5] and in experiment [7] were 2.11 µM (active), 3.76 µM (active) and 0.75 µM (active), respectively. The molecule was classed as inactive in experiment [8] and in [9].

Turning to `O=C(Oc1cccc2cccnc12)c1ccccc1`, the Potency was 3.76 µM (active) in experiment [11], 2.39 µM (active) in [1] and 8.49 µM (active) in experiment [13]. Also, the Potency result in experiment [12], in experiment [2], in experiment [3] and in [4] was “inactive” each time.

With `O=Cc1cc(O)ccc1Br`, the Potency entry in experiment [11], in experiment [12], in experiment [1], in experiment [14], in experiment [3] and in experiment [15] was “inactive” each time. In addition, the Potency result in experiment [13], in [4], in experiment [5] and in experiment [16] was “inactive” each time.

As for `CC(=O)S[C@@H]1CC2=CC(=O)CC[C@]2(C)[C@H]2CC[C@@]3(C)[C@@H](CC[C@@]34CCC(=O)O4)[C@H]12`, the Potency entry in experiment [11], in [1], in experiment [2], in [3], in experiment [15] and in [4] was “inactive” throughout. The Potency result in [16] and in experiment [10] was “inactive” in each case.

As to `COc1ccc(CN2CCN(C(c3ccc(F)cc3)c3ccc(F)cc3)CC2)c(OC)c1OC`, the Potency in experiment [11] is 29.8 µM (active); in experiment [12], 16.9 µM (active); in experiment [1], 15.1 µM (active); in experiment [14] it was 23.7 µM (active); in experiment [13], 13.4 µM (active); in [5] it was 26.6 µM (active). For the same molecule, the Potency in experiment [16] is 13.3 µM (active). The Potency entry in experiment [4] and in experiment [10] was “inactive” throughout.

`O=CC=C(c1ccccc1)c1ccccc1`: the Potency entry in experiment [1], in [3], in experiment [13], in experiment [5] and in [10] was “inactive” throughout. Further, the Potency in experiment [14] was 61.6 µM (active); in experiment [16] it was 27.5 µM (active).

For `Nc1nc2ccccc2n1Cc1ccc(F)cc1`, the Potency result in [11], in experiment [12], in experiment [1], in experiment [3], in [13] and in experiment [4] was “inactive” in each case. Besides, the Potency entry in experiment [5], in experiment [6] and in [10] was “inactive” throughout. Besides, the Potency in experiment [14] was 10.6 µM (active).

In the case of `NC(=O)N1C(=O)C(C(=O)c2cc(Cl)cs2)c2cc(F)c(Cl)cc21` (stereo not given), the Potency was 21.9 µM (active) in experiment [11]; 13.8 µM (active) in experiment [12]; 19.3 µM (active) in experiment [14]; 49 µM (active) in experiment [13]; 27.3 µM (active) in [16]; 71 µM (active) in [10]. In addition, the Potency entry in experiment [1], in experiment [3], in experiment [4] and in experiment [5] was “inactive” throughout.

Take `O=C(NOCC1CC1)c1ccc(F)c(F)c1Nc1ccc(I)cc1Cl`: the Potency entry in experiment [12], in experiment [1], in experiment [5] and in experiment [10] was “inactive” each time. For the same molecule, the results for the Potency in [14] and in experiment [16] were 9.44 µM (active) and 18.8 µM (active), respectively.

Consider `O=C(Nc1ccc(Oc2ccc(Cl)cc2)c(Cl)c1)c1cc(I)cc(I)c1O`, for which the Potency in experiment [11] is 18.8 µM (active); in experiment [14], 23.7 µM (active). In addition, the Potency result in [1], in [3], in experiment [4], in experiment [6], in experiment [16] and in experiment [10] was “inactive” each time.

For the origin of these results see PubChem BioAssay (Tox21).
